Test results as given in PubChem BioAssay AID1159580 (chemical genetic matrix, 2015).
Values joined by “and” are separate entries in the source; they are usually repeats but may differ in a detail not shown here. Identical values can stand only once. About 2,000 (36%) of roughly 5,500 compounds were called active. Inconclusive results (about 18%) are left out. Cut-off read from the data, not from the text of the source: active = normalized growth mostly below about 0.91 (no sharp cut-off); inconclusive = no clear call, values can overlap the other calls; inactive = mostly above about 0.92. The list shows a part of the results.

Assay: chemical genetic growth profiling, strain panel (AID 1159580);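 note: tested at 20 µM; growth read once vehicle control cultures reached saturation at 30 °C; 1 = growth at the plate median or of vehicle wells; lower values mean less growth of the strain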
Details: S. cerevisiae deletion strains, growth OD

Measured: normalized growth

Fc1ccc([C@@H]2CCNC[C@H]2COc2ccc3c(c2)OCO3)cc1
inactive: locus YAL013W, strain DEP1, active compounds read low 1.02 | locus YAL021C, strain ccr4, active compounds read low 1 | locus YAL026C, strain drs2, active compounds read low 0.997 | locus YAL030W, strain snc1, active compounds read low 1.01 | locus YBL061C, strain skt5, active compounds read low 0.991 | locus YBR009C, strain hhf1, active compounds read low 1.01 | locus YBR021W, strain FUR4, active compounds read low 1.01 | locus YBR023C, strain chs3, active compounds read low 1 | locus YBR171W, strain sec66, active compounds read low 0.984 | locus YBR229C, strain ROT2, active compounds read low 1.01 | locus YBR231C, strain swc5, active compounds read low 0.992 | locus YBR279W, strain paf1, active compounds read low 1 | locus YCL011C, strain gbp2, active compounds read low 0.999 | locus YCL016C, strain dcc1, active compounds read low 0.99 | locus YCL029C, strain bik1, active compounds read low 1.02 | locus YCL061C, strain MRC1, active compounds read low 0.998 | locus YCL069W, strain vba3, active compounds read low 1 | locus YCR088W, strain abp1, active compounds read low 1 | locus YDL005C, strain med2, active compounds read low 1.01 | locus YDL035C, strain GPR1, active compounds read low 1.03 | locus YDL040C, strain nat1, active compounds read low 0.992 | locus YDL074C, strain BRE1, active compounds read low 1.01 | locus YDL101C, strain DUN1, active compounds read low 1.01 | locus YDL134C, strain PPH21, active compounds read low 1 | locus YDL185W, strain tfp1, active compounds read low 1.01 | locus YDL192W, strain arf1, active compounds read low 1.01 | locus YDR001C, strain nth1, active compounds read low 0.999 | locus YDR069C, strain doa4, active compounds read low 1.01 | locus YDR101C, strain arx1, active compounds read low 1 | locus YDR137W, strain rgp1, active compounds read low 1.09 | locus YDR150W, strain NUM1, active compounds read low 1 | locus YDR159W, strain sac3, active compounds read low 1.01 | locus YDR162C, strain NBP2, active compounds read low 1 | locus YDR195W, strain ref2 1.02 | locus YDR297W, strain sur2, active compounds read low 0.998 | locus YDR318W, strain mcm21, active compounds read low 1.02 | locus YDR334W, strain swr1, active compounds read low 1.01 | locus YDR335W, strain msn5, active compounds read low 1.01 | locus YDR388W, active compounds read low 1 | locus YDR392W, strain spt3, active compounds read low 1.02 | locus YDR502C, strain sam2, active compounds read low 0.998 | locus YEL003W, strain gim4, active compounds read low 1.01 | locus YEL037C, strain rad23, active compounds read low 1 | locus YEL061C, strain CIN8 (second series), active compounds read low 1 | locus YEL061C, strain CIN8, active compounds read low 1.01 | locus YER015W, strain faa2, active compounds read low 1.01 | locus YER016W, strain bim1, active compounds read low 0.99 | locus YER110C, active compounds read low 1.02 | locus YER111C, strain swi4, active compounds read low 0.984 | locus YER155C, strain BEM2 (second series), active compounds read low 1.01 | locus YER155C, strain BEM2, active compounds read low 1 | locus YER167W, strain BCK2, active compounds read low 1.02 | locus YFR010W, strain ubp6, active compounds read low 1.03 | locus YGL078C, strain dbp3, active compounds read low 0.989 | locus YGL086W, strain mad1, active compounds read low 1.02 | locus YGL167C, strain pmr1, active compounds read low 1 | locus YGL173C, strain kem1, active compounds read low 0.986 | locus YGL227W, strain vid30, active compounds read low 0.987 | locus YGL240W, strain doc1, active compounds read low 0.99 | locus YGL248W, strain PDE1, active compounds read low 1.01 | locus YGL253W, strain hxk2, active compounds read low 0.993 | locus YGR078C, strain PAC10, active compounds read low 1 | locus YGR135W, strain pre9, active compounds read low 0.987 | locus YGR229C, strain SMI1, active compounds read low 1 | locus YGR252W, strain gcn5, active compounds read low 1.05 | locus YHR013C, strain ard1, active compounds read low 0.998 | locus YHR027C, strain rpn1, active compounds read low 1 | locus YHR030C, strain SLT2, active compounds read low 1.01 | locus YHR079C, strain IRE1 (second series), active compounds read low 1 | locus YHR079C, strain IRE1, active compounds read low 1.02 | locus YHR094C, strain hxt1, active compounds read low 0.999 | locus YHR129C, strain ARP1, active compounds read low 1.01 | locus YHR142W, strain chs7, active compounds read low 0.969 | locus YHR200W, strain rpn10, active compounds read low 1.01 | locus YIL066C, strain RNR3, active compounds read low 1.01 | locus YIL073C, strain SPO22, active compounds read low 1.09 | locus YIL125W, strain kgd1, active compounds read low 0.997 | locus YIR030C, strain dcg1, active compounds read low 1 | locus YJL092W, strain hpr5, active compounds read low 0.998 | locus YJL095W, strain BCK1 (second series), active compounds read low 0.995 | locus YJL095W, strain BCK1, active compounds read low 1.02 and 1.01 | locus YJL115W, strain asf1, active compounds read low 1 | locus YJL129C, strain trk1, active compounds read low 0.987 | locus YJL134W, strain LCB3, active compounds read low 1.01 | locus YJL154C, strain vps35, active compounds read low 1.02 | locus YJL164C, strain tpk1, active compounds read low 1.01 | locus YJL166W, strain qcr8, active compounds read low 1.03 | locus YJL168C, strain set2, active compounds read low 1.01 | locus YJL187C, strain SWE1 (second series), active compounds read low 1 | locus YJL187C, strain SWE1, active compounds read low 1.01 | locus YJR043C, strain POL32, active compounds read low 1.04 | locus YJR066W, strain TOR1, active compounds read low 1.02
